In the supplement of paper PMC8007513 one finds growth yield data, which are given here for 34 molecules.

Structures are written as SMILES. Counter-ions that a name gives are not always drawn. ± gives the standard error. Screen size: about 1,300 compounds; about 75 (6%) showed an effect of 50% or more. The list comes from a sample in which strong results are over-represented; it also holds similar structures and randomly drawn compounds.

The experiment concerns Trichoderma virens ATCC 9645. The experiment in a line: growth yield (OD600) relative to untreated control; higher = less growth inhibition. Conditions: compound concentration: 100 uM. The gist of the method:
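For each 96-well plate, 100 μl aliquots were prepared with Trichoderma virens ATCC 9645 spores suspended at 15,000 spores ml^−1 in potato dextrose broth. The spores had been harvested from potato dextrose agar plates after 7 days. Library compounds were present at 100 μM final, some wells also receiving a biocide at 200 ng ml^−1, and plates were grown at 30 °C with OD600 read on a BioTek EL800 at 40 h and 72 h. Reported growth, relative to the control lacking both agents, is the mean of duplicate screens.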

Take `CN1[C@@H]2CC[C@H]1C[C@@H](OC(c1ccccc1)c1ccccc1)C2` [Benztropine mesylate]: the growth yield is, setting by setting: (40 h) 105 ± 3.6%; (72 h) 102 ± 1.7%.

Turning to `CO[C@@]1(NC(=O)C(C(=O)O)c2ccc(O)cc2)C(=O)N2C(C(=O)O)=C(CSc3nnnn3C)CO[C@@H]21` (stereo partly drawn) [Moxalactam disodium salt], the growth yield is, setting by setting: (40 h) 96.1 ± 0.16%; (72 h) 92.71 ± 0.63%.

With `CN1CC2c3ccccc3Oc3ccc(Cl)cc3C2C1` (stereo not drawn) [Asenapine maleate], the growth yield is, setting by setting: (40 h) 100 ± 1.3%; (72 h) 106 ± 1.3%.

Consider `NS(=O)(=O)Cc1noc2ccccc12` [Zonisamide], for which the growth yield runs as follows: (40 h) 104.5 ± 0.95%; (72 h) 98.8 ± 1.9%.

`Nc1ccc(C(=O)O)c(O)c1` [4-aminosalicylic acid] had a growth yield (40 h) of 93.1% and a growth yield (72 h) of 89.36 ± 0.42%.

Turning to `CN(c1nccc(=O)[nH]1)C1CCN(c2nc3ccccc3n2Cc2ccc(F)cc2)CC1` [Mizolastine], the growth yield reads like this: (40 h) 94.5 ± 2.4%; (72 h) 96 ± 2.6%.

Regarding `CC[C@H]1OC(=O)C[C@@H](O)[C@H](C)[C@@H](O[C@@H]2O[C@H](C)[C@@H](O[C@H]3C[C@@](C)(O)[C@@H](O)[C@H](C)O3)[C@H](N(C)C)[C@H]2O)[C@@H](CC=O)C[C@@H](C)C(=O)/C=C/C(C)=C/[C@@H]1CO[C@@H]1O[C@H](C)[C@@H](O)[C@@H](OC)[C@H]1OC` [Tylosin], the growth yield turned out to be 95.94 ± 0.32% (40 h) and 94.2 ± 1.9% (72 h).

Take `CCN(CC)CCOC(=O)C1(c2ccc([N+](=O)[O-])cc2)CCCC1` [Nitrocaramiphen hydrochloride]: the growth yield reads like this: (40 h) 101%; (72 h) 103.3 ± 0.52%.

`C[N+]1(C)CCC(OC(=O)C(O)(c2ccccc2)C2CCCC2)C1` (stereo not drawn) [Glycopyrrolate]: the growth yield runs as follows: (40 h) 96.26 ± 0.95%; (72 h) 90.72 ± 0.73%.

As to `CC[N+](C)(CC)CCOC(=O)C1c2ccccc2Oc2ccccc21` [Methantheline bromide], the growth yield turned out to be 110 ± 1.8% (40 h) and 108 ± 1.3% (72 h).

As for `Cc1onc(-c2ccccc2)c1-c1ccc(S(N)(=O)=O)cc1` [Valdecoxib], the growth yield reads like this: (40 h) 107 ± 11%; (72 h) 104 ± 8.3%.

In the case of `CC(COc1ccccc1)N(CCCl)Cc1ccccc1` (stereo not drawn) [Phenoxybenzamine hydrochloride], the growth yield by setting is: (40 h) 104 ± 4.6%; (72 h) 103 ± 4.2%.

On to `O=C(O)C[C@H](O)C[C@H](O)/C=C/c1c(C2CC2)nc2ccccc2c1-c1ccc(F)cc1` [Pitavastatin calcium], for which the growth yield reads like this: (40 h) 4.13%; (72 h) 2.94%.

Take `CC(C)(C)NC(=O)[C@@H]1C[C@@H]2CCCC[C@@H]2CN1C[C@@H](O)[C@H](Cc1ccccc1)NC(=O)[C@H](CC(N)=O)NC(=O)c1ccc2ccccc2n1` [Saquinavir mesylate]: the growth yield reads like this: (40 h) 110 ± 3.3%; (72 h) 107 ± 3.1%.

`O=C1CN(/N=C/c2ccc(-c3ccc([N+](=O)[O-])cc3)o2)C(=O)N1` [Dantrolene sodium salt]: the growth yield (40 h) is 93.4 ± 2.2% and the growth yield (72 h) came out at 99.7 ± 1.4%.

In the case of `C=C1C[C@H]2[C@@H]3C=C(C)C4=CC(=O)CC[C@]4(C)[C@H]3CC[C@]2(C)[C@@]1(OC(C)=O)C(C)=O` [Melengestrol acetate], the growth yield reads like this: (40 h) 96.6 ± 1.6%; (72 h) 94.5 ± 2.4%.

As to `O=C1NCCN1CCN1CCC(c2cn(-c3ccc(F)cc3)c3ccc(Cl)cc23)CC1` [Sertindole], the growth yield was 34.5 ± 20% (40 h) and 111 ± 2.4% (72 h).

For `COc1cc([S+](C)[O-])ccc1-c1nc2cccnc2[nH]1` (stereo not drawn) [Sulmazole], the growth yield was found to be 99.4 ± 2.2% (40 h) and 98 ± 1.7% (72 h).

Regarding `COC(=O)C1=C(C)NC(C)=C(C(=O)OCC(C)C)C1c1ccccc1[N+](=O)[O-]` (stereo not drawn) [Nisoldipine], the growth yield runs as follows: (40 h) 25.6 ± 0.48%; (72 h) 23.9 ± 2.3%.

For `NS(=O)(=O)c1cc2c(cc1C(F)(F)F)NC(Cc1ccccc1)NS2(=O)=O` (stereo not drawn) [Bendroflumethiazide], the growth yield by setting is: (40 h) 106 ± 3.3%; (72 h) 102 ± 3.4%.

Consider `CN(C)[C@@H]1C(O)=C(C(=O)NCNCCCC[C@H](N)C(=O)O)C(=O)[C@@]2(O)C(O)=C3C(=O)c4c(O)cccc4[C@@](C)(O)[C@H]3C[C@@H]12` [Lymecycline], for which the growth yield reads like this: (40 h) 82.1 ± 2.7%; (72 h) 73.83 ± 0.63%.

Take `COc1ccc(C(=O)c2ccccc2O)c(O)c1` [Dioxybenzone]: the growth yield reads like this: (40 h) 22.2%; (72 h) 45.1 ± 2.7%.

With `OC(CCN1CCCCC1)(c1ccccc1)C1CC2C=CC1C2` (stereo not drawn) [Biperiden hydrochloride], the growth yield by setting is: (40 h) 104 ± 2.9%; (72 h) 105 ± 1.9%.

Regarding `O=C1OCCN1/N=C/c1ccc([N+](=O)[O-])o1` [Furazolidone], the growth yield runs as follows: (40 h) 84.3 ± 7.2%; (72 h) 87.7 ± 5.9%.

As for `Clc1ccc(COC(Cn2ccnc2)c2ccc(Cl)cc2Cl)c(Cl)c1` (stereo not drawn) [Miconazole], the growth yield by setting is: (40 h) 1.43 ± 1.1%; (72 h) 1.47 ± 0.63%.

In the case of `CCOc1ccccc1OCC1CNCCO1` (stereo not drawn) [Viloxazine hydrochloride], the growth yield reads like this: (40 h) 99.6 ± 1.8%; (72 h) 96.4 ± 1.4%.

On to `CCC(=O)[C@@]1(C)[C@H](C)C[C@H]2[C@@H]3CCC4=CC(=O)C=C[C@]4(C)[C@H]3[C@@H](O)C[C@@]21C` [Rimexolone], for which the growth yield amounted to 112 ± 14% (40 h) and 106 ± 8.3% (72 h).

The molecule `O=C(O)Cc1cc(I)c(Oc2ccc(O)c(I)c2)c(I)c1` [Tiratricol, 3,3',5-triiodothyroacetic acid] had a growth yield (40 h) of 28.9 ± 16% and a growth yield (72 h) of 46.6 ± 17%.

With `O=C(CCCN1CCC(O)(c2ccc(Br)cc2)CC1)c1ccc(F)cc1` [Bromperidol], the growth yield is 104.4 ± 0.48% (40 h) and 105.4 ± 0.1% (72 h).

Consider `Cn1c(=O)c2c(ncn2CC(=O)O)n(C)c1=O` [Acefylline], for which the growth yield runs as follows: (40 h) 96.6 ± 1.9%; (72 h) 95.12 ± 0.94%.

With `CC1CC(OC(=O)c2ccccc2O)CC(C)(C)C1` (stereo not drawn) [Homosalate], the growth yield came to 109 ± 3.2% (40 h) and 105.8 ± 0.32% (72 h).

Regarding `CCN(CC)CCNc1ccc(CO)c2sc3ccccc3c(=O)c12` [Hycanthone], the growth yield (40 h) turned out to be 118 ± 4.1% and the growth yield (72 h) worked out at 114.7 ± 0.63%.

On to `C=C(NC(=O)C(=C)NC(=O)c1csc(C2=N[C@@H]3c4csc(n4)[C@H]4NC(=O)c5csc(n5)[C@H]([C@](C)(O)[C@@H](C)O)NC(=O)[C@H]5CSC(=N5)/C(=C/C)NC(=O)[C@H]([C@@H](C)O)NC(=O)c5csc(n5)[C@]3(CC2)NC(=O)[C@H](C)NC(=O)C(=C)NC(=O)[C@H](C)NC(=O)[C@H]([C@@H](C)CC)N[C@@H]2C=Cc3c([C@H](C)O)cc(nc3[C@H]2O)C(=O)O[C@@H]4C)n1)C(N)=O` [Thiostrepton], for which the growth yield (40 h) amounted to 96.6 ± 2.9% and the growth yield (72 h) came out at 99 ± 2.1%.

Turning to `C[C@@H](O)[C@H]1C(=O)N2C(C(=O)O)=C(SCCNC=N)C[C@H]12` [Imipenem], the growth yield runs as follows: (40 h) 103 ± 2.2%; (72 h) 104 ± 2.2%.
